# Data taken from PubChem BioAssay (NCI).
# “And” between values parts separate entries of the source, which are not always exact repeats. Identical values can stand only once. The panel holds about 79,000 compounds, 15% with a hit somewhere; the sample as a whole holds those more often. A number with no mark means an inactive call. The source made the active and inactive calls. No stated cut-off is given here; in the data, active means growth inhibition above about 70%; inactive means the rest.
# How the values were obtained:
# [1] = NCI Yeast Anticancer Drug Screen. Data for the rad52 strain (AID 147);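 further: 0% = growth of vehicle-treated control cultures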; settings: S. cerevisiae rad52 mutant growth inhibition, active compounds read high
# In short: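 Vehicle-treated cultures served as the reference for growth inhibition of compound-exposed yeast bearing a DNA repair mutation.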
# [2] = NCI Yeast Anticancer Drug Screen. Data for the wt1 strain (AID 149);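 further: 0% = growth of vehicle-treated wt1 cultures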; settings: S. cerevisiae wt1 strain (SPY 50644) growth inhibition, active compounds read high
# In short: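 Measured: growth of wt1 yeast under compound versus vehicle treatment, reported as inhibition.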
# [3] = NCI Yeast Anticancer Drug Screen. Data for the rad50EPP+ strain (AID 151);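 further: 0% = growth of vehicle-treated control cultures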; settings: S. cerevisiae rad50 mutant strain, active compounds read high
# In short: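 In this screen, rad50EPP+ yeast were exposed to compounds. Growth inhibition was scored against vehicle-treated controls.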
# [4] = NCI Yeast Anticancer Drug Screen. Data for the rad50 strain (AID 155);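 further: 0% = growth of vehicle-only cultures of the same strain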; settings: S. cerevisiae rad50 strain growth inhibition, active compounds read high
# In short: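 Growth of the mutant yeast was measured after compound exposure and referenced to vehicle-treated cultures.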
# [5] = NCI Yeast Anticancer Drug Screen. Data for the mec2-1 strain (AID 157); settings: S. cerevisiae mec2-1 strain, active compounds read high
# In short: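 Vehicle-treated cultures served as reference for growth inhibition of compound-exposed mec2-1 yeast.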
# [6] = NCI Yeast Anticancer Drug Screen. Data for the rad14 strain (AID 159);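 further: 0% = growth of vehicle-treated control cultures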; settings: S. cerevisiae rad14 strain growth inhibition, active compounds read high
# In short: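 Here, inhibition of yeast growth was measured after compound exposure, using a strain with a genetic defect in DNA damage repair and vehicle-treated cultures as the reference.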
# [7] = NCI Yeast Anticancer Drug Screen. Data for the sgs1 mgt1 strain (AID 161);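 further: 0% = growth of cultures given vehicle only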; settings: S. cerevisiae sgs1 mgt1 strain, active compounds read high
# In short: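 Genetically altered yeast, compound exposure, growth inhibition relative to vehicle.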
# [8] = NCI Yeast Anticancer Drug Screen. Data for the CLN2oe strain (AID 163);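 further: 0% = growth of vehicle-only control cultures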; settings: S. cerevisiae CLN2oe strain, active compounds read high
# In short: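 Inhibition relative to vehicle-treated yeast is reported. Cells: strain with genetic alteration in cell-cycle control, grown with compound.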
# [9] = NCI Yeast Anticancer Drug Screen. Data for the cln2 rad14 strain (AID 165);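 further: 0% = growth equal to vehicle treated cultures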; settings: S. cerevisiae cln2 rad14 strain, active compounds read high
# In short: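 Each compound was tested on cln2 rad14 yeast. Inhibition of growth was calculated against vehicle-exposed controls.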
# [10] = NCI Yeast Anticancer Drug Screen. Data for the bub3 strain (AID 167); settings: S. cerevisiae bub3 mutant strain, active compounds read high
# In short: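 Whole-cell yeast assay. The mutant strain was incubated with compounds, and growth inhibition was determined by comparison with vehicle-treated cells.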
# [11] = NCI Yeast Anticancer Drug Screen. Data for the mlh1 strain (AID 171);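 further: 0% = growth of vehicle-treated control cultures of the same strain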; settings: S. cerevisiae mlh1 strain growth inhibition, active compounds read high
# In short: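 Vehicle-normalised growth inhibition of a repair- or checkpoint-altered yeast strain following compound treatment.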
# [12] = NCI Yeast Anticancer Drug Screen. Data for the sgs1 strain (AID 173);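 further: 0% = growth of vehicle-only control cultures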; settings: S. cerevisiae sgs1 mutant, active compounds read high
# In short: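 Screen format: yeast with repair or checkpoint alterations, compound exposure, growth read relative to vehicle.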
# [13] = NCI Yeast Anticancer Drug Screen. Data for the mlh1 rad18 strain (AID 175); settings: S. cerevisiae mlh1 rad18 strain growth inhibition, active compounds read high
# In short: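 Vehicle-treated cultures served as the reference for growth inhibition in a yeast strain carrying DNA damage repair alterations exposed to each compound.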
# [14] = NCI Yeast Anticancer Drug Screen. Data for the rad18 strain (AID 177); settings: S. cerevisiae rad18 mutant growth inhibition, active compounds read high
# In short: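 Test articles were incubated with altered yeast defective in DNA damage repair. Results are given as inhibition of growth versus vehicle.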
# [15] = NCI Yeast Anticancer Drug Screen. Data for the wt2 strain (AID 169);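 further: 0% = growth of vehicle-treated yeast cultures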; settings: S. cerevisiae wt2 strain growth inhibition, active compounds read high
# In short: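 Inhibition of yeast growth was determined after compound treatment, normalised to controls receiving only vehicle.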
# [16] = at 5.0 µM (retest, dose inferred, filed as 0.5)
# [17] = at 50.0 µM (retest, dose inferred, filed as 5.0)
smiles,measurement,setting,value
O=Nn1c2ccccc2c2ccccc21,growth inhibition,[1]; at 1.2 µM,-15%
same,growth inhibition,[1]; at 3.7 µM,-18%
same,growth inhibition,[1]; at 11.0 µM,-22%
same,growth inhibition,[1]; at 33.0 µM,5%
same,growth inhibition,[1]; at 100.0 µM,68%
same,growth inhibition,[2]; at 1.2 µM,2%
same,growth inhibition,[2]; at 3.7 µM,21%
same,growth inhibition,[2]; at 11.0 µM,7%
same,growth inhibition,[2]; at 33.0 µM,9%
same,growth inhibition,[2]; at 100.0 µM,60%
same,growth inhibition,[3]; at 1.2 µM,0%
same,growth inhibition,[3]; at 3.7 µM,18%
same,growth inhibition,[3]; at 11.0 µM,9%
same,growth inhibition,[3]; at 33.0 µM,50%
same,growth inhibition,[3]; at 100.0 µM,79% (active)
same,growth inhibition,[4]; at 1.2 µM,12%
same,growth inhibition,[4]; at 3.7 µM,-1%
same,growth inhibition,[4]; [16],-13%
same,growth inhibition,[4]; at 11.0 µM,-3%
same,growth inhibition,[4]; at 33.0 µM,23%
same,growth inhibition,[4]; [17],13%
same,growth inhibition,[4]; at 50.0 µM,27.5% and 25.4%
same,growth inhibition,[4]; at 100.0 µM,83% (active)
same,growth inhibition,[5]; at 1.2 µM,-17%
same,growth inhibition,[5]; at 3.7 µM,2%
same,growth inhibition,[5]; [16],-1%
same,growth inhibition,[5]; at 11.0 µM,1%
same,growth inhibition,[5]; at 33.0 µM,21%
same,growth inhibition,[5]; [17],9%
same,growth inhibition,[5]; at 50.0 µM,16.7% and 11.6%
same,growth inhibition,[5]; at 100.0 µM,65%
same,growth inhibition,[6]; at 1.2 µM,10%
same,growth inhibition,[6]; at 3.7 µM,6%
same,growth inhibition,[6]; at 11.0 µM,11%
same,growth inhibition,[6]; at 33.0 µM,49%
same,growth inhibition,[6]; at 100.0 µM,92% (active)
same,growth inhibition,[7]; [16],2%
same,growth inhibition,[7]; [17],-10%
same,growth inhibition,[7]; at 50.0 µM,5.25% and 16.6%
same,growth inhibition,[8]; at 1.2 µM,11%
same,growth inhibition,[8]; at 3.7 µM,4%
same,growth inhibition,[8]; at 11.0 µM,11%
same,growth inhibition,[8]; at 33.0 µM,2%
same,growth inhibition,[8]; at 100.0 µM,65%
same,growth inhibition,[9]; [16],5%
same,growth inhibition,[9]; [17],67%
same,growth inhibition,[9]; at 50.0 µM,3.15% and 40.1%
same,growth inhibition,[10]; at 1.2 µM,-7%
same,growth inhibition,[10]; at 3.7 µM,-9%
same,growth inhibition,[10]; [16],-28%
same,growth inhibition,[10]; at 11.0 µM,-14%
same,growth inhibition,[10]; at 33.0 µM,-3%
same,growth inhibition,[10]; [17],95% (active)
same,growth inhibition,[10]; at 50.0 µM,1.5% and 66%
same,growth inhibition,[10]; at 100.0 µM,59%
same,growth inhibition,[11]; at 1.2 µM,27%
same,growth inhibition,[11]; at 3.7 µM,27%
same,growth inhibition,[11]; at 11.0 µM,19%
same,growth inhibition,[11]; at 33.0 µM,56%
same,growth inhibition,[11]; at 100.0 µM,93% (active)
same,growth inhibition,[12]; at 1.2 µM,-3%
same,growth inhibition,[12]; at 3.7 µM,5%
same,growth inhibition,[12]; at 11.0 µM,10%
same,growth inhibition,[12]; at 33.0 µM,7%
same,growth inhibition,[12]; at 100.0 µM,66%
same,growth inhibition,[13]; [16],-16%
same,growth inhibition,[13]; [17],16%
same,growth inhibition,[13]; at 50.0 µM,21.5% and 15.5%
same,growth inhibition,[14]; at 1.2 µM,9%
same,growth inhibition,[14]; at 3.7 µM,7%
same,growth inhibition,[14]; at 11.0 µM,-9%
same,growth inhibition,[14]; at 33.0 µM,24%
same,growth inhibition,[14]; at 100.0 µM,86% (active)
CCCCCCCCCCCc1nc(N)n[nH]1,growth inhibition,[1]; at 1.2 µM,-1%
same,growth inhibition,[1]; at 3.7 µM,-7%
same,growth inhibition,[1]; at 11.0 µM,5%
same,growth inhibition,[1]; at 33.0 µM,87% (active)
same,growth inhibition,[1]; at 100.0 µM,96% (active)
same,growth inhibition,[2]; at 1.2 µM,-3%
same,growth inhibition,[2]; at 3.7 µM,-4%
same,growth inhibition,[2]; at 11.0 µM,1%
same,growth inhibition,[2]; at 33.0 µM,67%
same,growth inhibition,[2]; at 100.0 µM,95% (active)
same,growth inhibition,[3]; at 1.2 µM,-1%
same,growth inhibition,[3]; at 3.7 µM,7%
same,growth inhibition,[3]; at 11.0 µM,16%
same,growth inhibition,[3]; at 33.0 µM,55%
same,growth inhibition,[3]; at 100.0 µM,70% (active)
same,growth inhibition,[4]; at 1.2 µM,-11%
same,growth inhibition,[4]; at 3.7 µM,-13%
same,growth inhibition,[4]; [16],-181%
same,growth inhibition,[4]; at 11.0 µM,-7%
same,growth inhibition,[4]; at 33.0 µM,92% (active)
same,growth inhibition,[4]; [17],81% (active)
same,growth inhibition,[4]; at 50.0 µM,97.1% (active)
same,growth inhibition,[4]; at 100.0 µM,96% (active)
same,growth inhibition,[5]; at 1.2 µM,-4%
same,growth inhibition,[5]; at 3.7 µM,1%
same,growth inhibition,[5]; [16],-48%
same,growth inhibition,[5]; at 11.0 µM,0%
same,growth inhibition,[5]; at 33.0 µM,73% (active)
same,growth inhibition,[5]; [17],87% (active)
same,growth inhibition,[5]; at 50.0 µM,96.7% (active)
same,growth inhibition,[5]; at 100.0 µM,93% (active)
same,growth inhibition,[6]; at 1.2 µM,5%
same,growth inhibition,[6]; at 3.7 µM,1%
same,growth inhibition,[6]; at 11.0 µM,7%
same,growth inhibition,[6]; at 33.0 µM,65%
same,growth inhibition,[6]; at 100.0 µM,96% (active)
same,growth inhibition,[7]; [16],-66%
same,growth inhibition,[7]; [17],59%
same,growth inhibition,[7]; at 50.0 µM,80.6% (active)
same,growth inhibition,[8]; at 1.2 µM,-3%
same,growth inhibition,[8]; at 3.7 µM,-6%
same,growth inhibition,[8]; at 11.0 µM,-13%
same,growth inhibition,[8]; at 33.0 µM,16%
same,growth inhibition,[8]; at 100.0 µM,82% (active)
same,growth inhibition,[10]; at 1.2 µM,5%
same,growth inhibition,[10]; at 3.7 µM,-2%
same,growth inhibition,[10]; [16],-79%
same,growth inhibition,[10]; at 11.0 µM,4%
same,growth inhibition,[10]; at 33.0 µM,75% (active)
same,growth inhibition,[10]; [17],88% (active)
same,growth inhibition,[10]; at 50.0 µM,95.8% (active)
same,growth inhibition,[10]; at 100.0 µM,91% (active)
same,growth inhibition,[15]; at 1.2 µM,5%
same,growth inhibition,[15]; at 3.7 µM,6%
same,growth inhibition,[15]; at 11.0 µM,24%
same,growth inhibition,[15]; at 33.0 µM,92% (active)
same,growth inhibition,[15]; at 100.0 µM,97% (active)
same,growth inhibition,[11]; at 1.2 µM,-10%
same,growth inhibition,[11]; at 3.7 µM,-6%
same,growth inhibition,[11]; at 11.0 µM,-3%
